Results reported in the supplement of paper PMC12669032.

tested on: Parabacteroides distasonis; assay: growth AUC relative to DMSO control (median of replicates) (fraction); higher = more growth (less inhibition), active = hit call of the paper; details: 20 µM; 24 h;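 active = AUC reduced over 20% with Padj below 0.05 in at least 2 of 3 replicates; inactive = otherwise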
How it was run: (§1)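 Gut bacterial monocultures in mGAM were treated with 20 µM compound (1% DMSO) and grown anaerobically at 37 °C in round-bottom 96-well plates from OD600 0.05. OD600 was read hourly for 24 h, with the minimum OD set to 0. Area under the growth curve was normalised to the plate median of solvent-only wells, or to row and column medians on the industrial chemical plate. Each value is the median of three biological replicates, each grown on a separate day.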

| SMILES | growth AUC |
| --- | --- |
| C#CCOC(=O)[C@@H](C)Oc1ccc(Oc2ncc(Cl)cc2F)cc1 | 1 (inactive) |
| c1ccc2cc3c(ccc4ccccc43)cc2c1 | 0.961 (inactive) |
| CN(C)C=O | 0.998 (inactive) |
| COc1nc(N)nc(NC(C)(C)C)n1 | 1 (inactive) |
| Cc1ccc(Cl)cc1 | 0.984 (inactive) |
| O=C(O)Cc1c(Cl)ccc(Cl)c1Cl | 1.05 (inactive) |
| O=c1oc(-c2ccccc2)nc2ccccc12 | 1.05 (inactive) |
| COC(=O)c1cccc(C)c1S(=O)(=O)NC(=O)Nc1nc(OCC(F)(F)F)nc(N(C)C)n1 | 1.02 (inactive) |
| COc1cc(OC)nc(NC(=O)NS(=O)(=O)Nc2ccccc2C(=O)N(C)C)n1 | 1.03 (inactive) |
| O=S(Cc1ccc(Cl)cc1)c1ccc(Cl)cc1 (stereo not drawn) | 0.947 (inactive) |
| CCOc1ccc2c(c1)C(C)=CC(C)(C)N2 | 0.97 (inactive) |
| CC(C)COC(=O)COc1cc(Cl)c(Cl)cc1Cl | 0.971 (inactive) |
| CN(C)C(=O)Nc1cc(C(C)(C)C)on1 | 1.01 (inactive) |
| C=CCc1ccc(OC)c(OC)c1 | 1.3 (inactive) |
| CCNc1nc(NCC)nc(OC)n1 | 1.04 (inactive) |
| CCOC(=O)c1nc(C(Cl)(Cl)Cl)n(-c2ccc(Cl)cc2Cl)n1 | 0.899 (inactive) |
| Oc1ccc2ccccc2c1N=Nc1ccccc1 | 0.905 (inactive) |
| O=C(Nc1ccc(Cl)cc1C(O)c1ccccc1)c1ccncc1 (stereo not drawn) | 0.983 (inactive) |
| CSC(=O)c1cccc2nnsc12 | 0.921 (inactive) |
| Cc1ccc2c(c1)[C@H](Nc1nc(N)nc(C(C)F)n1)[C@@H](C)C2 (stereo partly drawn) | 1.09 (inactive) |

| SMILES | growth AUC |
| --- | --- |
| CCOC(=O)c1cnn(C)c1S(=O)(=O)NC(=O)Nc1nc(OC)cc(OC)n1 | 1.03 (inactive) |
| C/C=C/C(=O)Oc1c(C(C)CCCCCC)cc([N+](=O)[O-])cc1[N+](=O)[O-] (mixture of isomers) | 0.288 (active) |
| CCOC(=O)C(C)N(C(=O)c1ccccc1)c1ccc(Cl)c(Cl)c1 (stereo not drawn) | 0.733 (active) |
| COC(=O)c1c(Cl)ccc(Cl)c1OC | 1.05 (inactive) |
| c1ccc(Sc2ccccc2)cc1 | 1.01 (inactive) |
| O=C(O)Cc1c[nH]c2ccccc12 | 1.02 (inactive) |
| Cc1cc(C)c(C2=C(O)C3(CCCC3)OC2=O)c(C)c1 | 0.622 (active) |
| CC(=O)Oc1c(Cl)c(Cl)c(Cl)c(Cl)c1Cl | 0.542 (active) |
| CCNc1nc(NC(C)CC)nc(OC)n1 (stereo not drawn) | 0.996 (inactive) |
| COc1cc(OC)nc(NC(=O)NS(=O)(=O)Nc2ccccc2C(=O)C2CC2)n1 | 0.964 (inactive) |
| CCCCC(CC)COC(=O)COc1cc(Cl)c(Cl)cc1Cl (stereo not drawn) | 0.965 (inactive) |
| CSc1nnc(C(C)(C)C)c(=O)n1/N=C/C(C)C | 1.03 (inactive) |
| CC[N+](CC)(CC(=O)Nc1c(C)cccc1C)Cc1ccccc1.O=C([O-])c1ccccc1 | 1.06 (inactive) |
| CCCCOCCOCCOCc1cc2c(cc1CCC)OCO2 | 0.529 (active) |
| CC(C)N(C(=O)CS(=O)(=O)[O-])c1ccc(F)cc1.[Na+] | 1.02 (inactive) |
| CN(C)C(=O)Nc1ccc(Oc2ccc(Cl)cc2)cc1 | 0.937 (inactive) |
| [S] | 0.986 (inactive) |
| COC(=O)c1csc(C)c1S(=O)(=O)NC(=O)n1nc(OC)n(C)c1=O | 0.801 (inactive) |
| COc1c(Cl)ccc(Cl)c1C(=O)O | 1 (inactive) |

tested on: Parabacteroides merdae; assay: as above; details: 20 µM; 24 h
How it was run: as §1

| SMILES | growth AUC |
| --- | --- |
| C#CCOC(=O)[C@@H](C)Oc1ccc(Oc2ncc(Cl)cc2F)cc1 | 0.979 (inactive) |
| c1ccc2cc3c(ccc4ccccc43)cc2c1 | 0.995 (inactive) |
| CN(C)C=O | 1.02 (inactive) |
| COc1nc(N)nc(NC(C)(C)C)n1 | 1.02 (inactive) |
| Cc1ccc(Cl)cc1 | 0.99 (inactive) |
| O=C(O)Cc1c(Cl)ccc(Cl)c1Cl | 1.01 (inactive) |
| O=c1oc(-c2ccccc2)nc2ccccc12 | 0.988 (inactive) |
| COC(=O)c1cccc(C)c1S(=O)(=O)NC(=O)Nc1nc(OCC(F)(F)F)nc(N(C)C)n1 | 0.99 (inactive) |
| COc1cc(OC)nc(NC(=O)NS(=O)(=O)Nc2ccccc2C(=O)N(C)C)n1 | 1.02 (inactive) |
| O=S(Cc1ccc(Cl)cc1)c1ccc(Cl)cc1 (stereo not drawn) | 1 (inactive) |
| CCOc1ccc2c(c1)C(C)=CC(C)(C)N2 | 1.01 (inactive) |
| CC(C)COC(=O)COc1cc(Cl)c(Cl)cc1Cl | 0.946 (inactive) |
| CN(C)C(=O)Nc1cc(C(C)(C)C)on1 | 1 (inactive) |
| C=CCc1ccc(OC)c(OC)c1 | 1.04 (inactive) |
| CCNc1nc(NCC)nc(OC)n1 | 1 (inactive) |
| CCOC(=O)c1nc(C(Cl)(Cl)Cl)n(-c2ccc(Cl)cc2Cl)n1 | 0.965 (inactive) |
| Oc1ccc2ccccc2c1N=Nc1ccccc1 | 1.05 (inactive) |
| O=C(Nc1ccc(Cl)cc1C(O)c1ccccc1)c1ccncc1 (stereo not drawn) | 0.979 (inactive) |
| CSC(=O)c1cccc2nnsc12 | 1.01 (inactive) |
| Cc1ccc2c(c1)[C@H](Nc1nc(N)nc(C(C)F)n1)[C@@H](C)C2 (stereo partly drawn) | 0.972 (inactive) |

| SMILES | growth AUC |
| --- | --- |
| CCOC(=O)c1cnn(C)c1S(=O)(=O)NC(=O)Nc1nc(OC)cc(OC)n1 | 1.02 (inactive) |
| C/C=C/C(=O)Oc1c(C(C)CCCCCC)cc([N+](=O)[O-])cc1[N+](=O)[O-] (mixture of isomers) | 0.00823 (active) |
| CCOC(=O)C(C)N(C(=O)c1ccccc1)c1ccc(Cl)c(Cl)c1 (stereo not drawn) | 0.939 (inactive) |
| COC(=O)c1c(Cl)ccc(Cl)c1OC | 1.01 (inactive) |
| c1ccc(Sc2ccccc2)cc1 | 1 (inactive) |
| O=C(O)Cc1c[nH]c2ccccc12 | 1.02 (inactive) |
| Cc1cc(C)c(C2=C(O)C3(CCCC3)OC2=O)c(C)c1 | 1 (inactive) |
| CC(=O)Oc1c(Cl)c(Cl)c(Cl)c(Cl)c1Cl | 0.558 (active) |
| CCNc1nc(NC(C)CC)nc(OC)n1 (stereo not drawn) | 1.02 (inactive) |
| COc1cc(OC)nc(NC(=O)NS(=O)(=O)Nc2ccccc2C(=O)C2CC2)n1 | 0.913 (inactive) |
| CCCCC(CC)COC(=O)COc1cc(Cl)c(Cl)cc1Cl (stereo not drawn) | 0.937 (inactive) |
| CSc1nnc(C(C)(C)C)c(=O)n1/N=C/C(C)C | 1.02 (inactive) |
| CC[N+](CC)(CC(=O)Nc1c(C)cccc1C)Cc1ccccc1.O=C([O-])c1ccccc1 | 1.05 (inactive) |
| CCCCOCCOCCOCc1cc2c(cc1CCC)OCO2 | 0.924 (inactive) |
| CC(C)N(C(=O)CS(=O)(=O)[O-])c1ccc(F)cc1.[Na+] | 0.995 (inactive) |
| CN(C)C(=O)Nc1ccc(Oc2ccc(Cl)cc2)cc1 | 0.918 (inactive) |
| [S] | 1 (inactive) |
| COC(=O)c1csc(C)c1S(=O)(=O)NC(=O)n1nc(OC)n(C)c1=O | 0.99 (inactive) |
| COc1c(Cl)ccc(Cl)c1C(=O)O | 1 (inactive) |
